PubChem BioAssay AID686979 (National Center for Advancing Translational Sciences (NCATS), 2013)
Among all 420,000 compounds or so, about 50,000 (12%) were called active. Not shown: some 26% with an inconclusive outcome. This is one part of a sample in which actives are shown more often than they occur. A number with no mark means an inactive call. The call rests on the fitted dose curve; in most records, active means well fitted inhibition curve with a large enough effect; inconclusive means small, poorly fitted or top-dose-only effect; inactive means flat fitted curve, though single readings scatter.

Test: qHTS for Inhibitors of human tyrosyl-DNA phosphodiesterase 1 (TDP1): qHTS in cells in presence of CPT; further: nearly all actives have a fitted effect of over 55% in size
Settings: chicken DT40 Tdp1-/-;hTDP1 cells + 20 nM CPT, ATP luminescence, 48 h; series mostly up to 46.2 µM; activity change, negative = growth inhibition: at the top concentration
Procedure, shortened: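 Chicken DT40 Tdp1-/- cells complemented with human TDP1, 400 cells/well, exposed to compounds plus 20 nM camptothecin for at least 48 h at 37 C; viability read as ATP content by CellTiter-Glo luminescence.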
On the % scale 0 is the no-effect control and ±100 the full control effect; potency means the concentration at half of the fitted maximal effect.

First: COCCc1nn2c(=O)cc(COC(=O)c3cc(OC)c(OC)c(OC)c3)nc2s1
Second: COc1ccc(C(=O)OCc2cc(=O)n3ccsc3n2)cc1F
The “activity change, negative = growth inhibition” value of the first is lower: -7.66% for the first, 11.4% for the second.

Going from `CCc1c(C)nc2c(-c3ccccc3)c(C)nn2c1Nc1ccc(NC(C)=O)cc1` to `COc1cccc(NC(=O)C2CCN(c3cc(C)nc4c(-c5ccc(Cl)cc5)c(C)nn34)CC2)c1`, the “activity change, negative = growth inhibition” value rises from -8.91% to -3.96%.

Going from `CCOC(=O)N1CCN(S(=O)(=O)N2CCCC(C(=O)NCCCN3CCC(C)CC3)C2)CC1` (centres undefined) to `COc1cccc(CNC(=O)C2CCCN(S(=O)(=O)N3CC(C)CC(C)C3)C2)c1` (centres undefined), the “activity change, negative = growth inhibition” value falls from 2.67% to -22.7%.

Going from `COC(=O)C(C)NC(=O)COc1ccc2ccccc2c1` (centres undefined) to `CC(=O)NC(c1ccccc1)c1nc(-c2ccccc2C)cs1` (centres undefined), the “activity change, negative = growth inhibition” value rises from -9.85% to -7.32%.

Going from `CC1(C)CC(=O)C(CC(=O)N2CCC(Cc3ccccc3)CC2)C(=O)C1` to `O=C(NCc1nnc(SCC(=O)N2CCC(Cc3ccccc3)CC2)o1)c1ccco1`, the “activity change, negative = growth inhibition” value falls from -0.242% to -8.68%.

Compared with `Cn1cnnc1Sc1ccc(S(C)(=O)=O)cc1[N+](=O)[O-]`, `Cc1ccccc1OS(=O)(=O)c1cccc([N+](=O)[O-])c1` is lower in “activity change, negative = growth inhibition” value: 0.347% for the first, -23.5% for the second.

Compared with `Cc1cc(C)nc(NS(=O)(=O)c2ccc(N3C(=O)C4CCCCC4C3=O)cc2)n1` (centres undefined), `Cc1ccc(S(=O)(=O)Nc2nc(N)n(-c3ccccc3)n2)cc1` is lower in “activity change, negative = growth inhibition” value: 3.01% for the first, 1.91% for the second.

Compared with `Cc1nnc(Sc2nc3c(c(=O)[nH]c(=O)n3C)n2Cc2ccccc2)s1`, `COc1ccc(CNc2nc3c(c(=O)[nH]c(=O)n3C)n2Cc2ccccc2)cc1` is lower in “activity change, negative = growth inhibition” value: 0.541% for the first, -0.57% for the second.

Compared with `CCCCn1c(SCC(=O)NCCc2ccc(OC)c(OC)c2)nc2c1c(=O)n(C)c(=O)n2C`, `COc1ccc(CCNC(=O)Nc2ccc3c(c2)c(=O)n(C)n3C)cc1OC` is lower in “activity change, negative = growth inhibition” value: 1.15% for the first, 0.818% for the second.

Compared with `Cn1c(=O)c2sccc2n(Cc2ccc(Br)cc2)c1=O`, `Cn1c(=O)c2c(nc(Oc3ccc(C#N)cc3)n2Cc2ccc(Cl)cc2Cl)n(C)c1=O` is lower in “activity change, negative = growth inhibition” value: 4.25% for the first, -12.4% for the second.

First: Cc1ccc(CN2CCN(/N=C/c3cccnc3)CC2)c(C)c1
Second: O=C(Nc1cccc(Cl)c1)C1CCCN(c2cnccn2)C1 (centres undefined)
The “activity change, negative = growth inhibition” value of the first is higher: 5.42% for the first, -16.5% for the second.

First: COc1ccc(NC(=O)CCCC2CCCCC2)c(OC)c1
Second: COCCn1cnnc1SCC(=O)Nc1cccc(S(=O)(=O)N2CCCCC2)c1
The “activity change, negative = growth inhibition” value of the first is lower: -22.4% for the first, -15.9% for the second.

Going from `NS(=O)(=O)c1ccc2nc(NC(=O)CS(=O)(=O)c3ccc(F)cc3)sc2c1` to `O=C(CCc1ccccc1)NNc1ccc(F)cc1`, the “activity change, negative = growth inhibition” value falls from 12.2% to -27.2%.

Compared with `O=C1NC[C@H](CCCCN2C[C@H](Cc3ccc(O)cc3)N(CC3CCCCC3)C(=O)C2=O)N(CCc2ccccc2)C1=O`, `Cn1c(=O)[nH]c(=O)c2c1nc(CN(Cc1ccccc1)Cc1ccccc1)n2CCN1CCOCC1` is lower in “activity change, negative = growth inhibition” value: -7.53% for the first, -16.8% for the second.

Going from `O=c1nc(NO)ccn1C1CCCO1` (centres undefined) to `NC(=O)C1CCN(C(=O)/C(=C/c2ccco2)NC(=O)c2ccccc2)CC1`, the “activity change, negative = growth inhibition” value rises from -3.51% to 14.3%.

Going from `NC(=O)COc1ccc(C23CC4CC(CC(C4)C2)C3)cc1` to `COc1ccc(CCn2c(NCCCN3CCOCC3)nc3c2c(=O)[nH]c(=O)n3C)cc1`, the “activity change, negative = growth inhibition” value rises from -20.8% to -3.75%.

First: CC1CN(Cc2nc3c(c(=O)n(C)c(=O)n3C)n2Cc2cccc(Cl)c2)CC(C)O1 (centres undefined)
Second: Cn1c(=O)c2c(nc(NCc3ccccc3)n2CC(N)=O)n(C)c1=O
The “activity change, negative = growth inhibition” value of the first is higher: -16.9% for the first, -18% for the second.

Compared with `CC(C)CCn1cnc2c1c(=O)n(CC(=O)NC(N)=O)c(=O)n2Cc1ccccc1`, `CC(C)OCCCNc1nc2c(c(=O)n(Cc3ccccc3F)c(=O)n2C)n1C` is higher in “activity change, negative = growth inhibition” value: -21.6% for the first, -9% for the second.

First: Cc1c(C(=O)NC(=S)NCc2cccnc2)oc2ccccc12
Second: CC(Oc1ccccc1[N+](=O)[O-])C(=O)N/N=C/c1ccoc1 (centres undefined)
The “activity change, negative = growth inhibition” value of the first is lower: -16.7% for the first, -10.4% for the second.

Compared with `CC(C)CC1(C)NC(=O)N(CC(=O)Nc2ccc3c(c2)OCCO3)C1=O` (centres undefined), `Cc1cc(NC(=O)CSC2=NS(=O)(=O)c3cc(Cl)ccc3N2)no1` is higher in “activity change, negative = growth inhibition” value: 7.31% for the first, 18.3% for the second.

In the case of `O=C(NCCCN1CCCCC1)C1CCCN(c2ncnc3c2nc2n3CCCCC2)C1` (centres undefined), the “activity change, negative = growth inhibition” value was 4.33%.

For `O=C(CN1CCOc2ccccc21)N1CCC(Cc2ccccc2)CC1`, the Potency was 13 µM (active).
With `Cn1c(=O)[nH]c(=O)c2c1nc(NCCc1ccccc1)n2Cc1ccc(F)cc1` the Potency was 23.1 µM (active).
With `Cn1c(=O)c2c(nc(N/N=C/c3cccs3)n2Cc2ccc(Br)cc2)n(C)c1=O` the Potency was 20.6 µM (active).
For `Cn1c(=O)c2c(nc(OCc3cccnc3)n2Cc2ccccc2)n(C)c1=O`, the Potency was 11.6 µM (active).
For `CCn1c(NCCc2ccc(OC)c(OC)c2)nc2c1c(=O)n(C)c(=O)n2C`, the Potency was 9.2 µM (active).
For `Cn1c(=O)c2c(nc(NCCc3ccccc3)n2Cc2ccccc2)n(C)c1=O`, the Potency was 5.8 µM (active).
For `C=CCOc1nc2c(c(=O)n(C)c(=O)n2C)n1Cc1ccc(Cl)cc1Cl`, the Potency was 18.4 µM (active).
In the case of `CCCCNc1nc2c(c(=O)n(C)c(=O)n2C)n1Cc1cccc(OC)c1`, the Potency was 2.91 µM (active).
For `COc1cccc(CNS(=O)(=O)c2cc3c(cc2C)n(C)c(=O)c(=O)n3C)c1`, the Potency was “inactive”.
With `CC(C)CCn1c(CN(C)Cc2ccccc2)nc2c1c(=O)n(C)c(=O)n2C` the Potency was 6.51 µM (active).
For `COc1cccc(NC(=O)C2CCCN(c3ncnc4c3nc3n4CCCCC3)C2)c1` (centres undefined), the Potency was 20.6 µM (active).
In the case of `COc1cccc(CNC(=O)C2CCCN(c3ncnc4c3nc3n4CCCCC3)C2)c1` (centres undefined), the Potency was 23.1 µM (active).

`CC(C)c1cc(C(=O)N2CCOc3ccc(CN4CCC(Oc5cccnc5)CC4)cc3C2)n[nH]1` showed an activity change, negative = growth inhibition of -19.6% [at 9.04 µM].
